Assay results: the supplement of paper PMC6805474

Key:
[1] = tested on: Schistosoma mansoni schistosomula (LE); assay: XTT viability relative to DMSO control; higher = more viable (less active); details: 72 h; 10 µM
Method: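 XTT/PMS was then added for a further 24 h (72 h total) and A450 was read. % viability = (sample - heat-killed control)/(DMSO control - heat-killed control) x 100, from duplicate wells in two independent experiments.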

[2] = tested on: Schistosoma mansoni schistosomula (NMRI); assay: phenotypic severity score (0-4); higher = more antischistosomal effect, active = 2 or more; details: 10 µM
[3] = tested on: Schistosoma mansoni schistosomula (Liberian); assay: drug effect (1 - score/DMSO control score) (fraction); higher = more antischistosomal effect, active = 0.5 or more; extreme values may be limits of the assay; details: 10 µM
How it was run: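 Liberian-strain Schistosoma mansoni schistosomula, mechanically transformed from cercariae and pre-incubated at least 12 h, were exposed in duplicate (50 per well, flat-bottom 96-well plates) to 10 µM compound in Medium 199 with 5% FCS at 37 °C, 5% CO2, with 0.1% DMSO control wells. Wells were scored visually (10×) at 24, 48 and 72 h on a quarter-point scale from 3 (normal) to 0 (dead). Drug effect was derived from the mean test-well score relative to the mean DMSO-control score. Negative values were set to zero, and plates were valid only if control wells averaged at least 2.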
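Wherever phenotypic severity score (0-4) is given: visual microscopic scoring of shape, motility and density changes versus 0.5% DMSO solvent controls, one point per descriptor, degeneracy or death scored 4, mean of duplicate wells.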

O=C(c1ccc(F)cc1)N(CCNc1ccccc1)c1ccccc1
XTT viability [1]: 126% | phenotypic severity score ([2]; 24 h): 1 (inactive) | phenotypic severity score ([2]; 48 h): 0 (inactive) | phenotypic severity score ([2]; 72 h): 1 (inactive) | drug effect ([3]; 24 h): 0.135 (inactive) | drug effect ([3]; 48 h): 0.167 (inactive) | drug effect ([3]; 72 h): 0.25 (inactive)

CCc1ccccc1-n1c(C)cn2c3c(=O)n(C(C(=O)OC)C(C)C)c(=O)n(C)c3nc12 (stereo unspecified)
XTT viability [1]: 108% | phenotypic severity score ([2]; 24 h): 1 (inactive) | phenotypic severity score ([2]; 48 h): 0 (inactive) | phenotypic severity score ([2]; 72 h): 0 (inactive) | drug effect ([3]; 24 h): 0.15 (inactive) | drug effect ([3]; 48 h): 0.405 (inactive) | drug effect ([3]; 72 h): 0.636 (active)

O=C1N(Cc2cc3ccccc3s2)CC2CN(Cc3ccccc3)CCN12 (stereo unspecified)
XTT viability [1]: 87.2% | phenotypic severity score ([2]; 24 h): 0 (inactive) | phenotypic severity score ([2]; 48 h): 0 (inactive) | phenotypic severity score ([2]; 72 h): 0 (inactive) | drug effect ([3]; 24 h): 0.182 (inactive) | drug effect ([3]; 48 h): 0.3 (inactive) | drug effect ([3]; 72 h): 0.236 (inactive)

FC(F)(F)c1ccc(N(c2cccnc2)C2CCN(c3ccc(C(F)(F)F)cn3)CC2)cc1
XTT viability [1]: 77.5% | phenotypic severity score ([2]; 24 h): 0 (inactive) | phenotypic severity score ([2]; 48 h): 0 (inactive) | phenotypic severity score ([2]; 72 h): 1 (inactive) | drug effect ([3]; 24 h): 0.2 (inactive) | drug effect ([3]; 48 h): 0.222 (inactive) | drug effect ([3]; 72 h): 0.312 (inactive)

Cc1cc(NCCc2ccccc2)nc(NC(=N)Nc2ccc(Cl)cc2)n1
XTT viability [1]: 8.5% | phenotypic severity score ([2]; 24 h): 4 (active) | phenotypic severity score ([2]; 48 h): 4 (active) | phenotypic severity score ([2]; 72 h): 4 (active) | drug effect ([3]; 24 h): 1 (active) | drug effect ([3]; 48 h): 1 (active) | drug effect ([3]; 72 h): 1 (active)

Cc1ccc2oc(-c3cc(NC(=O)Cc4ccccc4)ccc3Cl)nc2c1
XTT viability [1]: 109% | phenotypic severity score ([2]; 24 h): 1 (inactive) | phenotypic severity score ([2]; 48 h): 0 (inactive) | phenotypic severity score ([2]; 72 h): 0 (inactive) | drug effect ([3]; 24 h): 0.227 (inactive) | drug effect ([3]; 48 h): 0.25 (inactive) | drug effect ([3]; 72 h): 0.236 (inactive)

Cc1ccc2nc(Cl)c(CNCc3cccs3)cc2c1
XTT viability [1]: 83.2% | phenotypic severity score ([2]; 24 h): 0 (inactive) | phenotypic severity score ([2]; 48 h): 0 (inactive) | phenotypic severity score ([2]; 72 h): 0 (inactive) | drug effect ([3]; 24 h): 0.182 (inactive) | drug effect ([3]; 48 h): 0.2 (inactive) | drug effect ([3]; 72 h): 0.0727 (inactive)

CNC(=O)C1Cc2c([nH]c3cc(Cl)ccc23)C2(CCN(CCc3ccccc3)CC2)N1 (stereo unspecified)
XTT viability [1]: 13.4% | phenotypic severity score ([2]; 24 h): 0 (inactive) | phenotypic severity score ([2]; 48 h): 0 (inactive) | phenotypic severity score ([2]; 72 h): 0 (inactive) | drug effect ([3]; 24 h): 0.1 (inactive) | drug effect ([3]; 48 h): 0.514 (active) | drug effect ([3]; 72 h): 0.394 (inactive)

Clc1ccc(Cl)c(CO[C@H]2CCCC[C@@H]2n2ccnc2)c1
XTT viability [1]: 109% | phenotypic severity score ([2]; 24 h): 0 (inactive) | phenotypic severity score ([2]; 48 h): 0 (inactive) | phenotypic severity score ([2]; 72 h): 0 (inactive) | drug effect ([3]; 24 h): 0.2 (inactive) | drug effect ([3]; 48 h): 0.167 (inactive) | drug effect ([3]; 72 h): 0.25 (inactive)

O=[N+]([O-])c1cn2c(n1)OC[C@@H](OCc1ccc(OC(F)(F)F)cc1)C2
XTT viability [1]: 158% | phenotypic severity score ([2]; 24 h): 0 (inactive) | phenotypic severity score ([2]; 48 h): 0 (inactive) | phenotypic severity score ([2]; 72 h): 0 (inactive) | drug effect ([3]; 24 h): 0.2 (inactive) | drug effect ([3]; 48 h): 0.167 (inactive) | drug effect ([3]; 72 h): 0.312 (inactive)

CCOc1ccc(-c2nc(NC(=O)CS(=O)(=O)c3ccccc3)sc2C)cc1
XTT viability [1]: 61.8% | phenotypic severity score ([2]; 24 h): 0 (inactive) | phenotypic severity score ([2]; 48 h): 0 (inactive) | phenotypic severity score ([2]; 72 h): 1 (inactive) | drug effect ([3]; 24 h): 0.1 (inactive) | drug effect ([3]; 48 h): 0.0811 (inactive) | drug effect ([3]; 72 h): 0.111 (inactive)

CCCS(=O)(=O)N1CCC(CO)(Cc2ccccc2C(F)(F)F)CC1
XTT viability [1]: 95.7% | phenotypic severity score ([2]; 24 h): 2 (active) | phenotypic severity score ([2]; 48 h): 4 (active) | phenotypic severity score ([2]; 72 h): 4 (active) | drug effect ([3]; 24 h): 0.243 (inactive) | drug effect ([3]; 48 h): 0.278 (inactive) | drug effect ([3]; 72 h): 0.75 (active)

COc1ccc(S(=O)(=O)Nc2ccc(CN3CCN(C(=O)c4cccc(C#N)c4)CC3)cc2)cc1
XTT viability [1]: 144% | phenotypic severity score ([2]; 24 h): 0 (inactive) | phenotypic severity score ([2]; 48 h): 0 (inactive) | phenotypic severity score ([2]; 72 h): 1 (inactive) | drug effect ([3]; 24 h): 0.1 (inactive) | drug effect ([3]; 48 h): 0.111 (inactive) | drug effect ([3]; 72 h): 0.188 (inactive)

CC(=O)Nc1ccc(NC(=O)c2cc(-c3cc(Cl)ccc3O)[nH]n2)cc1
XTT viability [1]: 94.2% | phenotypic severity score ([2]; 24 h): 0 (inactive) | phenotypic severity score ([2]; 48 h): 0 (inactive) | phenotypic severity score ([2]; 72 h): 0 (inactive) | drug effect ([3]; 24 h): 0.227 (inactive) | drug effect ([3]; 48 h): 0.15 (inactive) | drug effect ([3]; 72 h): 0.127 (inactive)

NC(=O)c1cc(-c2ccsc2)ccc1OCCOc1ccccc1
XTT viability [1]: 89.5% | phenotypic severity score ([2]; 24 h): 0 (inactive) | phenotypic severity score ([2]; 48 h): 0 (inactive) | phenotypic severity score ([2]; 72 h): 0 (inactive) | drug effect ([3]; 24 h): 0.158 (inactive) | drug effect ([3]; 48 h): 0.111 (inactive) | drug effect ([3]; 72 h): < 0 (inactive)

COc1cc(NC(C)CCCN)c2ncccc2c1 (stereo unspecified)
XTT viability [1]: 77.4% | phenotypic severity score ([2]; 24 h): 0 (inactive) | phenotypic severity score ([2]; 48 h): 0 (inactive) | phenotypic severity score ([2]; 72 h): 0 (inactive) | drug effect ([3]; 24 h): < 0 (inactive) | drug effect ([3]; 48 h): 0.135 (inactive) | drug effect ([3]; 72 h): 0.333 (inactive)

CC(C(=O)N1CCCC1)N1CCN(S(=O)(=O)c2ccc(C(C)(C)C)cc2)CC1 (stereo unspecified)
XTT viability [1]: 109% | phenotypic severity score ([2]; 24 h): 1 (inactive) | phenotypic severity score ([2]; 48 h): 0 (inactive) | phenotypic severity score ([2]; 72 h): 0 (inactive) | drug effect ([3]; 24 h): 0.05 (inactive) | drug effect ([3]; 48 h): 0.027 (inactive) | drug effect ([3]; 72 h): 0.0909 (inactive)

Cc1[nH]c2cc(F)cc(F)c2c(=O)c1-c1ccc(Oc2ccc(OC(F)(F)F)cc2)cc1
XTT viability [1]: 74.6% | phenotypic severity score ([2]; 24 h): 2 (active) | phenotypic severity score ([2]; 48 h): 4 (active) | phenotypic severity score ([2]; 72 h): 4 (active) | drug effect ([3]; 24 h): 0.45 (inactive) | drug effect ([3]; 48 h): 0.778 (active) | drug effect ([3]; 72 h): 0.75 (active)
